Experimental findings from PubChem BioAssay AID2524 (Sanford-Burnham Center for Chemical Genomics, 2010) are described below.

About 540 (0.16%) of roughly 330,000 compounds were called active. What follows is part of a selection rich in actives, with near analogues and random picks from the rest. A number with no mark means an inactive call.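 The calls were made as follows: active = activation factor of the enzyme at least 2-fold when tested at 20 µM; inactive = the rest.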

The target of this assay is Intestinal-type alkaline phosphatase (Homo sapiens) (UniProt P09923). In words: enzymatic activation of intestinal alkaline phosphatase – biochemical, luminescence, uHTS, primary screen (AID 2524). Particulars: purified human IAP, CDP-Star luminescence, 30 min; at 10 µM; active compounds read high; 1 = vehicle-only enzyme, 0 = enzyme-free background.
Intestinal-type alkaline phosphatase (Homo sapiens), sequence (P09923 whole entry, looked up): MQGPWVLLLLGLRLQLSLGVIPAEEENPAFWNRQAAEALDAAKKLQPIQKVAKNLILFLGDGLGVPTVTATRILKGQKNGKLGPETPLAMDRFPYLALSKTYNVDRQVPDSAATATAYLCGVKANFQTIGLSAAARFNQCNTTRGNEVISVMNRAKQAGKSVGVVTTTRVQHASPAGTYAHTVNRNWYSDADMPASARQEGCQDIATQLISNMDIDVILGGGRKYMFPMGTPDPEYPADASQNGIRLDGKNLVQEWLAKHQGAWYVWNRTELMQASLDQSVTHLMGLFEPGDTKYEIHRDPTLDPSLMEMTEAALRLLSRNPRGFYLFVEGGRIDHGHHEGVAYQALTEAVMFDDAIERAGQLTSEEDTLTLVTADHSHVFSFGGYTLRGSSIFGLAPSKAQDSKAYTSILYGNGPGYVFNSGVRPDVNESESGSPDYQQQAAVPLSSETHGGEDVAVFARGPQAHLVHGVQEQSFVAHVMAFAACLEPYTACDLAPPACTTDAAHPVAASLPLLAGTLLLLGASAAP
For the compound `CCCCc1c(O)nc2n(c1=O)CCS2`, the activation factor was 0.971. As for `O=C(O)CSC(NC(=O)c1cccnc1)(C(F)(F)F)C(F)(F)F`, the figure is 0.961; as for `CC(C)CC(N=C1NC(C)(C)Cc2ccccc21)C(=O)O` (stereo not drawn), 0.9. For `Cn1c(=O)c2c(nc(N/N=C/c3cccs3)n2Cc2ccc(Br)cc2)n(C)c1=O`, the activation factor is 2.42 (active).

With `COc1ccc(N(CC(=O)NCCSCc2cccc(Cl)c2)S(C)(=O)=O)cc1`, the activation factor was 1.4. `Cc1ccc(CN2CCC(n3nccc3NC(=O)CCCc3ccccc3)CC2)o1`: the activation factor is 1.13. Regarding `N#Cc1ccccc1CN1C(=O)S/C(=C/c2cccn2-c2cccc(C(=O)O)c2)C1=O`, the activation factor is 1.06.

Regarding `Cc1ccc(NC(=O)c2nc[nH]c2C(=O)N[C@@H](CCCCNC(=O)OC(C)(C)C)C(=O)OC(C)(C)C)cc1`, the activation factor is 1.3.

Take `CN(c1ccccc1)S(=O)(=O)c1cccc(NC(=O)Cc2ccc(Cl)cc2)c1`: the activation factor is 1.01. In the case of `Cc1cc(C(=O)NNC(=O)c2cccc(S(=O)(=O)N3CCOCC3)c2)c2ccccc2n1`, the activation factor was 0.981.

On to `CCN(CC)S(=O)(=O)c1ccc(Cl)c(C(=O)NCCN2CCOCC2)c1`, for which the activation factor is 1.07. With `COc1ccc(S(=O)(=O)N2CCN(CC(=O)NCC3(N4CCOCC4)CCCCC3)CC2)cc1`, the activation factor is 0.925. The same measure for `O=S(=O)(c1ccc(F)cc1)N1CC=C(c2ccccc2)CC1`: 1.01; for `Cc1ccc(Cl)c(NC(=O)CN(C)CC(=O)Nc2ccc(F)c(F)c2F)c1Cl`: 1.68; for `CCOC(=O)c1sc(NC(=O)CSc2nc(C)cc(C(F)(F)F)n2)c(C#N)c1C`: 0.888. `O=C(CSCc1ccccc1Cl)NNC(=O)c1ccccc1`: the activation factor was 1.25.

On to `CN(C)c1cccc(C(=O)N2CCC(n3nccc3NC(=O)C3CCOC3)CC2)c1` (stereo not drawn), for which the activation factor is 1.28. Regarding `CC(=O)N1CCN(C(=O)c2cccc(S(=O)(=O)Nc3ccc(C)cc3)c2)CC1`, the activation factor was 1.16.

`CCOC(=O)c1ccc(NC(=O)c2nc[nH]c2C(=O)NCc2ccccc2)cc1`: the activation factor is 1.59. With `Cc1ccccc1C(=O)NCC(c1ccco1)N1CCc2ccccc21` (stereo not drawn), the activation factor was 0.802. Turning to `COCCN(C(=S)Nc1ccccc1OC)C1CCN(C(C)C)CC1`, the activation factor is 1.12. For the compound `COc1ccc(-n2nnc3c(=O)n(CC(=O)N4CCC(Cc5ccccc5)CC4)cnc32)cc1`, the activation factor is 1.02.

In the case of `COC(=O)[C@]1(CC(C)C)N[C@H](c2ccc(SC3CCCCC3)cc2)[C@@H]2C(=O)N(C)C(=O)[C@@H]21`, the activation factor was 0.874. As for `Cc1cccc(NS(=O)(=O)c2cccc(C(=O)NNC(=O)c3ccccc3O)c2)c1`, the activation factor is 2.18 (active). On to `COc1ccc(/C=N/NC(=O)c2ccncc2)cc1CN1CCCc2ccccc21`, for which the activation factor is 1.06.

`CCOC(=O)CNC(=O)/C=C/c1c(Cl)cccc1Cl`: the activation factor is 0.968. The same measure for `OC1CN=C2Sc3ccccc3N2C1` (stereo not drawn): 2.42 (active); for `C#CCOCCOCCOCCNc1nc(N2CCN(C(=O)CCCCCCCCCCNC(=O)[C@H](CCCCN)n3cc(C)nn3)CC2)nc(N2CCN(C(=O)CCCCCCCCCCNC(=O)[C@H](CO)n3cc(CCCSC)nn3)CC2)n1`: 1.1; for `O=C(NCc1ccccc1Cl)c1ccc2c(=O)n(CC3CCCO3)c(=S)[nH]c2c1` (stereo not drawn): 0.824. The same measure for `COc1cc(CN2CCC(n3nccc3NC(=O)CCCc3ccccc3)CC2)ccc1O`: 1.47. On to `CCc1c(C)nc(SCC(=O)NC2CCCC2)[nH]c1=O`, for which the activation factor was 1.03. For the compound `CC(C)=CCN1CCN(Cc2cc3ccccc3[nH]2)CC1CCO` (stereo not drawn), the activation factor is 1.13. With `COc1ccc(C(=O)NC2CC(C)(C)Cc3c2cnn3-c2ccccc2)c(OC)c1` (stereo not drawn), the activation factor was 1.07. For `COc1ccc(NS(=O)(=O)c2ccc(Oc3c(C#N)cccc3C#N)cc2)cc1`, the activation factor was 1.1. For the compound `Cc1c(NC(=O)CN(C)CC(=O)Nc2ccc(F)c(F)c2F)c(=O)n(-c2ccccc2)n1C`, the activation factor was 2.09 (active). As for `O=C(CNCCC1=CCCCC1)Nc1ccccc1N1CCCCCC1`, the activation factor is 1.04. With `COc1cc(/C=N\NC(=O)C2C(=O)NCC2c2ccccc2)cc(OC)c1O` (stereo not drawn), the activation factor is 0.911. Consider `C=CCOc1cccc(CNn2cn[nH]c2=S)c1`, for which the activation factor is 0.895. As for `COc1ccccc1N(C)S(=O)(=O)c1ccc(C(=O)N2CCC(C(N)=O)CC2)cc1`, the figure is 0.887; as for `Cn1c(=O)c2c(nc(NCCc3ccccc3)n2Cc2ccccc2)n(C)c1=O`, 0.914. In the case of `Cc1ccc2cc(CCNC(=O)c3c(-c4ccccc4Cl)noc3C)c(=O)[nH]c2c1`, the activation factor was 0.983. `CNC(=O)CN1C(=O)NC(c2ccccc2)(c2ccccc2)C1=O`: the activation factor is 1.05. As for `Cc1ccc(C)c(NC(=O)c2cc(-c3cc(C)cc(C)c3O)n[nH]2)c1`, the figure is 1.49; as for `Cc1ccccc1N1C(=O)C(Oc2ccc(Cl)cc2)C1CNCC1CCCO1` (stereo not drawn), 0.957. Turning to `COc1ccc(C2CC(c3ccccc3)=NN2C(=O)CSc2nccc(=O)[nH]2)cc1` (stereo not drawn), the activation factor was 0.925. Turning to `CCOc1ccc2[nH]c(C(=O)N/N=C/c3cccc(OC)c3OC)cc2c1`, the activation factor was 0.924. For the compound `Cn1cc(S(=O)(=O)N2CCN(c3ccc(F)cc3)CC2)c(=O)n(C)c1=O`, the activation factor was 1.04.

In the case of `O=C(Nc1ccc(Cl)cc1)c1ccsn1`, the activation factor was 4.15 (active). Regarding `COCCNS(=O)(=O)c1cc(Br)ccc1OC`, the activation factor was 0.874.

Turning to `CCC(C(=O)Nc1ccc2c(c1)OCCO2)c1ccccc1` (stereo not drawn), the activation factor was 0.871.

As for `CC(NCC(=O)Nc1cc(Cl)cc(Cl)c1)c1ccccc1` (stereo not drawn), the activation factor is 1.03.

On to `Cc1ccc(OCCCCN2CCCCC2)c(Br)c1`, for which the activation factor is 1.08. For `COc1ccc(CC(=O)Nc2c3c(nn2-c2cccc(Cl)c2)CS(=O)C3)cc1` (stereo not drawn), the activation factor is 1.09. On to `CC(CCN1CCN=C1N(C)C)c1ccccc1` (stereo not drawn), for which the activation factor was 0.995. In the case of `C1CC1Cc1noc(CN2CCN(CC3CC3)CC2)n1`, the activation factor is 1.06. With `CC(=O)Nc1cccc(OCC(=O)/C=C2\N(C)c3ccccc3C2(C)C)c1`, the activation factor was 0.862. The same measure for `CCCOCC(O)CC(CC)C(=O)NNC(=S)Nc1ccccc1` (stereo not drawn): 2.11 (active); for `CCCCCc1c(C)nc(N2CCN(Cc3ccc4c(c3)OCO4)CC2)[nH]c1=O`: 0.962. As for `O=C(NNC(=S)NCc1ccccc1)c1ccc(OC(F)F)cc1`, the activation factor is 0.898. On to `Cc1cccc(NC(=O)c2nc[nH]c2C(=O)NCC(=O)OCc2ccccc2)c1`, for which the activation factor was 1.09.

For the compound `OCCCN1c2ccccc2Nc2nnc(-c3ccccc3)cc21`, the activation factor was 2.48 (active). On to `CC(C)(C)OC(=O)NCCCCCNC(=O)c1[nH]cnc1C(=O)Nc1nccs1`, for which the activation factor is 2.41 (active). `Cc1cccc(NS(=O)(=O)c2ccc(C)c(C(N)=O)c2)c1`: the activation factor is 1.05. The same measure for `Cn1c(=O)c2sccc2n(Cc2ccc(Br)cc2)c1=O`: 0.619; for `OC(COc1ccc(CN2CCSCC2)cc1)CN1CCCCC1` (stereo not drawn): 1.12; for `O=C(COC(=O)c1ccccc1F)Nc1cc(S(=O)(=O)N2CCOCC2)ccc1N1CCCC1`: 1.03. As for `Cc1ccc(CNCc2ccc3c(c2)OCO3)c(C)c1`, the figure is 1.06; as for `Cc1cnc(C(=O)OCC(=O)Nc2ccc(Cl)cc2Cl)cn1`, 1.07; as for `COc1cc(NS(=O)(=O)c2ccc(N/C=C(\C=O)c3nc4cc(Cl)ccc4o3)cc2)nc(OC)n1`, 1.26. As for `CC(C)n1ncc2c(C(=O)Nc3ccc(CC#N)cc3)cc(C3CC3)nc21`, the activation factor was 0.958. `CC(Oc1ccc(F)cc1F)C(=O)/C=C/N(C)C` (stereo not drawn): the activation factor is 1.1. As for `COc1cccc2cc(C(C)N(CCCN3CCOCC3)C(=O)Nc3ccc(Cl)cc3)oc12` (stereo not drawn), the figure is 1.05; as for `COc1ccc(CN2CCC(n3nccc3NC(=O)CCCc3ccccc3)CC2)cc1C`, 3.92 (active).

Regarding `C=Cn1cc[n+](CC(=O)c2ccc(OC)c(OC)c2)c1`, the activation factor is 0.894. In the case of `Oc1ccc(-c2cccc(-c3ccc(O)cc3)c2)cc1`, the activation factor is 1.01. `O=C(Nc1ccon1)c1nc[nH]c1C(=O)NCc1ccccc1`: the activation factor was 2.43 (active). The same measure for `O=C(O)CSCc1ccc(C(=O)O)o1`: 0.943; for `CCOCCCn1c(SCC(=O)Nc2cc(OC)ccc2OC)nc2ccccc2c1=O`: 0.95. The same measure for `O=[N+]([O-])c1ccc2nc(-c3ccccn3)[nH]c2c1`: 1.4. The same measure for `CC(C)N(C(=O)CSc1nc(COc2ccccc2)nc2ccccc12)C(C)C`: 0.961; for `[2H]C(CCOS(N)(=O)=O)c1ccccc1` (stereo not drawn): 0.959. With `Cc1ccc(S(=O)(=O)N/N=C(\c2ccccc2)C2CC2)cc1`, the activation factor was 1.3. For the compound `COc1cc(NC(=O)COC(=O)CSc2ccc3ccccc3c2)c(C)cc1[N+](=O)[O-]`, the activation factor is 1.12. The same measure for `O=C(COc1ccc(Cl)cc1)NCCS(=O)(=O)N1CCN(c2ccc(F)cc2)CC1`: 0.818. `Nc1ncnc2c1ncn2[C@@H]1O[C@H](CNCc2cccn2-c2nccs2)[C@@H](O)[C@H]1O`: the activation factor was 0.901. Consider `CCOC(=O)C1=NNC2(c3ccc(Cl)cc3)C(=O)N(c3cc(C)cc(C)c3)C(=O)C12` (stereo not drawn), for which the activation factor was 1.06. For the compound `Cc1cc(C)cc(NC(=O)NC2CCN(CC(=O)Nc3cccc(Cl)c3C)CC2)c1`, the activation factor was 3.04 (active). As to `FC(F)(F)c1cccc(Cc2noc(CN3CCC(N4CCCCC4)CC3)n2)c1`, the activation factor is 1.17.
